Compounds without any hit were thinned out: in the full panel of roughly 83,000, 20% have a hit.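 The endpoint reported here, percent growth, reads 100 for growth as untreated, 0 for no net growth and -100 for all cells dead.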 A number with no mark means an inactive call. Active and inactive are the calls of the source. Rule for the calls: active = growth percent below 10; inactive = the rest.

The assay deals with A498 renal. Nature of the assay: NCI-60 one-dose screen, 48 h (100 = growth as untreated, 0 = no growth, -100 = all killed). Particulars: 10 µM unless noted.
With `CCC(=O)Nc1ccc(-c2nc(-c3cccc(O)c3)c(-c3ccnc(Br)c3)[nH]2)cc1`, the growth is 70.5%.

In the case of `NC(=O)c1c(NC(=O)c2cccc(OC(F)(F)F)c2)sc2c1CCC(=O)C2`, the growth was 88.3%.

As to `COc1cc(C2=NN(C(C)=O)C(c3ccc(N4CCOCC4)cc3)C2)cc(OC)c1OC` (stereo not drawn), the growth was 78.7%.

For `CCC(=O)Nc1cc(Nc2cc(NC3CC3)n3ncc(C#N)c3n2)ccc1C`, the growth was -21.5% (active).

As for `O=C(CSc1ccc(-c2nc3ccccc3[nH]2)cn1)N1CCN(c2ccccc2F)CC1`, the growth was 77%.

Consider `NCCN1CCN(c2nc(-c3ccccc3)nc3nc(-c4ccccc4)oc23)CC1`, for which the growth is 61.7%.

For the molecule `CCN(CC)Cc1c(-c2cccc(OC(F)(F)F)c2)[nH]c2ccc(N3CCCC3)cc2c1=O`, the growth is 104%.

Consider `C#C[C@]1(O)CC[C@H]2[C@@H]3CC=C4c5sc(-c6ccc(OC)cc6)nc5CC[C@]4(C)[C@H]3CC[C@@]21C`, for which the growth is 56%.

Consider `C#C[C@]1(O)CC[C@H]2[C@@H]3CC=C4c5sc(Nc6cc(OC)ccc6OC)nc5CC[C@]4(C)[C@H]3CC[C@@]21C`, for which the growth was -28.3% (active).

Consider `O=C(Nc1cccc(-c2nc(-c3ccc(NC(=O)c4cccnc4)cc3Cl)no2)c1)Nc1ccc(NC(=O)C2CC2)c(C(F)(F)F)c1`, for which the growth was -69.6% (active).

On to `O=C(Nc1ccc(-c2nc(-c3cccc(O)c3)c(-c3ccnc(Br)c3)[nH]2)cc1)c1ccccc1`, for which the growth was -11.4% (active).

In the case of `COc1ccccc1N1CCN(C2=NN=C(c3cccc(Cl)c3)c3ccccc3C2)CC1`, the growth is -16.6% (active).

As to `O=C(NNc1nc2cc(F)c(F)cc2n2cccc12)c1ncccn1`, the growth was 17.7%.

As to `O=C(CN1C(=O)CSC1=O)Nc1ccc(C(=O)/C=C/c2cc3ccccc3nc2Cl)cc1`, the growth was 94.3%.

As for `O=C(C[n+]1ccnc2ccccc21)c1ccc(O)c(O)c1`, the growth was 87.7%.

For `Cn1ccnc1C(=O)/C=C/c1ccc(C(=O)Nc2ccc(NC(=O)CCNC(=O)c3csc(Br)n3)cc2)cc1`, the growth is 100%.

With `COc1ccc(Oc2ccc(C3CC(c4cc(OC)c(OC)c(OC)c4)=NN3C(C)=O)cc2)cc1` (stereo not drawn), the growth was 29.5%.

`O=C1/C(=C/c2ccccc2[N+](=O)[O-])Oc2ccc(O)cc21`: the growth is 87.3%.

Consider `O=c1c2ccccc2nc(COc2ccccc2)n1/N=C/C=C/c1ccccc1`, for which the growth is 98.6%.

Turning to `C#C[C@]1(O)CC[C@H]2[C@@H]3CC=C4c5sc(C6CC6)nc5CC[C@]4(C)[C@H]3CC[C@@]21C`, the growth was 99.9%.

As to `Cc1ccc(S(=O)(=O)N/N=C/c2cn(-c3ccc(F)cc3)nc2-c2ccc(S(C)(=O)=O)cc2)cc1`, the growth is 87.5%.

`C#C[C@]1(O)CC[C@H]2[C@@H]3CC=C4c5sc(-c6ccccn6)nc5CC[C@]4(C)[C@H]3CC[C@@]21C`: the growth was 70.6%.

`CCOC(=O)c1c(NC(=O)c2cccc(C(F)(F)F)c2)sc2c(CN3CCN(C)CC3)c(O)ccc12`: the growth was 77.5%.

Regarding `CCOC(=O)Nc1ccc(-c2nc(-c3cccc(O)c3)c(-c3ccnc(Br)c3)[nH]2)cc1`, the growth is 49.4%.

For the molecule `COc1ccc(NS(=O)(=O)c2ccc(-c3cnc(C4CC4)o3)cc2)cc1Cl`, the growth was 13.1%.

`O=S(=O)(Nc1ccc(I)c(Cl)c1)c1ccc(-c2cnc(C3CC3)o2)cc1`: the growth is 2.08% (active).

Turning to `O=S(=O)(Nc1ccc2c(c1)OC(F)(F)O2)c1ccc(-c2cnc(C3CC3)o2)cc1`, the growth is 23.2%.

As for `O=C(CN1CCN(c2cc(=O)n(-c3ccccc3)c3ccccc23)CC1)Nc1ccc([N+](=O)[O-])cc1`, the growth is 88.2%.

As to `CN(c1ccc(Cl)cc1)S(=O)(=O)c1ccc(-c2cnc(C3CC3)o2)cc1`, the growth is 12.8%.

On to `O=C(/C=C/c1cn(-c2ccccc2)nc1-c1ccc(Cl)cc1)c1cc2ccccc2oc1=O`, for which the growth was 111%.

Consider `O=C1C[C@@H](c2ccccc2)Oc2c(Cc3ccccc3O)c(O)c(Cc3cc(Cc4cc(Cc5ccccc5O)ccc4O)ccc3O)c(O)c21`, for which the growth is 98.3%.

`CCC(CC)N1C(=O)/C(=c2\sc3n(c2=O)C2C(NN=3)N(CC)C(=O)N2CC)c2ccccc21` (stereo not drawn): the growth was -17% (active).

In the case of `COC(=O)Nc1ccc(-c2nc(-c3cccc(O)c3)c(-c3ccnc(Br)c3)[nH]2)cc1`, the growth was 73.4%.

As to `CC(=O)Nc1ccc(NC(=O)Nc2cccc(-c3nc(-c4ccc(NC(=O)c5cccs5)cc4Cl)no3)c2)cc1C(F)(F)F`, the growth is -87.9% (active).

On to `O=S(=O)(Nc1cc(Cl)cc(Cl)c1)c1ccc(-c2cnc(C3CC3)o2)cc1`, for which the growth is 15.7%.

As for `CC(=O)Nc1ccc(NC(=O)Nc2cccc(-c3nc(-c4ccc(NC(=O)c5cccnc5)cc4Cl)no3)c2)cc1C(F)(F)F`, the growth was -64.8% (active).

`O=C(Nc1cccc(-c2nc(-c3ccc(NC(=O)c4cccs4)cc3Cl)no2)c1)Nc1ccc(NC(=O)C2CC2)c(C(F)(F)F)c1`: the growth is -89% (active).

With `CN1C(=O)N(C)C2Nn3c(s/c(=C\c4ccccn4)c3=O)=NC21` (stereo not drawn), the growth was 105%.

The record behind these values is PubChem BioAssay (NCI).
